Experimental data from PubChem BioAssay AID743279 (National Center for Advancing Translational Sciences (NCATS), 2014).
About 17,000 (4.7%) of roughly 360,000 compounds were called active. Inconclusive results (about 5%) are left out. No stated cut-off is given here; in the data, active means activity change below about -50%; inconclusive means mostly about -30% to -49%; inactive means weaker than that. The entries come from a sample that favours actives as a whole.
On the % scale 0 is the no-effect control and ±100 the full control effect.

Test: qHTS for Inhibitors of Inflammasome Signaling: IL-1-beta AlphaLISA Primary Screen
Settings: THP-1 LPS/ATP IL-1B secretion, 16 h; at 57.5 µM, stronger effect = lower value
Excerpt: Inflammasomes are a set of intracellular multi-protein complexes that enable autocatalytic activation of inflammatory caspases and drive the innate immune response to counter harmful agents. […] A qHTS assay, based on AlphaLISA technology, was developed to screen the Molecular Libraries Small Molecule Repository (MLSMR) to look for novel inflammasome inhibitors. The assay detects IL-1B using AlphaLISA anti-IL-1B acceptor and donor beads. A decreased emission signal, indicating reduced IL-1B secretion, is the desired outcome for this assay. NIH Chemical Genomics Center [NCGC] NIH Molecular Libraries Probe Centers Network [MLPCN] MLPCN Grant: MH095513 Assay Provider: Shyam Biswal Ph.D., Johns Hopkins University Immunity. 2012 Jul 27;37(1):85-95. PMID: 22819042 [2] Curr Pharm Des. 2012;18(16):2320-8. PMID: 22390695
Three microliters containing 3000 THP-1 cells were dispensed into the wells of solid, white, tissue culture treated Greiner 1,536-well plates. Library compounds and positive control, Glyburide, were pin-transferred (23 nL) by a Kalypsys pin-tool equipped with a 1,536-pin array, resulting in final compound concentration ranges of 2.5 nM to 57.5 uM. After 1 hr of cell culture incubation (37 °C, 5% CO2), 1 microL of 1 microg/mL lipopolysaccharide (250 ng/mL, final) and 5 mM ATP (1.25 mM, final) were added to stimulate the cells. After 16 hr of cell culture incubation with the compounds, 1.5 uL of anti-IL-1B acceptor beads (6 ug/mL, final) and biotinylated antibody (0.6 nM, final) were added to the plate, followed by a 1 hr incubation at ambient temperature. To detect the secreted IL-1B, 1.5 uL of AlphaLISA SA-Donor beads (24 ug/mL, final) were added, followed by 30 min of incubation in the dark at ambient temperature. The AlphaLISA signal was read by a PerkinElmer EnVision plate reader with an ultrasensitive luminescence detector and 1536 Plate HTS AlphaScreen aperture (excitation of 680nm and emission of 615nm).
For `O=C1C(=O)N(CC2COc3ccccc3O2)c2ccccc21` (configuration not stated), the activity change was 11.2% (inactive).
With `COc1ccc(N(C(=O)c2snc(C(N)=O)c2N)C(C(=O)NC2CCCC2)c2ccco2)cc1OC` (configuration not stated) the activity change was 37% (inactive).
In the case of `N#C/C(=C/c1ccc(-c2ccccc2[N+](=O)[O-])o1)C(=O)NCCN1CCCCC1`, the activity change is reported as -54.1% (active).
In the case of `Cc1ccc(C(=O)N2CCCc3ccccc32)c(Cl)c1`, the activity change is reported as 64.5% (inactive).
In the case of `O=C(Cc1ccccc1)NC(=S)Nc1ccc(N2CCCCC2)cc1`, the activity change is reported as -8.88% (inactive).
For `COc1cc(CCC(=O)N2CCN(c3ccccc3Cl)CC2)cc(OC)c1OC`, the activity change was 7.36% (inactive).
With `O=C(Nc1ccc(C(=O)N2CCOCC2)cc1)Nc1cccc(C(F)(F)F)c1` the activity change was -10.3% (inactive).
With `NCCCCC(C(=O)O)N(C(=O)OCc1ccccc1)C(=O)OCc1ccccc1` (configuration not stated) the activity change was -16.2% (inactive).
With `CNC(=S)N1CCN(c2ccccn2)CC1` the activity change was -3.93% (inactive).
In the case of `COc1ccc(C(=O)COC(=O)c2ccc3ccccc3n2)cc1`, the activity change is reported as 3.46% (inactive).
With `CC(=O)Nc1cccc(OCC(=O)/C=C2\N(C)c3ccccc3C2(C)C)c1` the activity change was -82% (active).
In the case of `COc1cc(C(=S)N2CCOCC2)cc(OC)c1OC(=O)c1ccc([N+](=O)[O-])cc1[N+](=O)[O-]`, the activity change is reported as -15.3% (inactive).
With `COc1ccc(-c2ccc(CNCCCN3CCOCC3)o2)cc1Cl` the activity change was -66% (active).
With `CCOCCOC(=O)C1=C(C)NC(=O)NC1c1ccc2c(c1)OCO2` (configuration not stated) the activity change was -7.25% (inactive).
For `Clc1ccc(-c2cccc3nccn23)cc1`, the activity change was 34.4% (inactive).
In the case of `CC(=O)OC(C)C[N+](C)(C)C` (configuration not stated), the activity change is reported as -70.2% (active).
For `Cc1ccc(F)c(S(=O)(=O)NC(=O)C2(C)CCN2C(=O)c2ccco2)c1` (configuration not stated), the activity change was 24% (inactive).
In the case of `Cc1ccc(CN2CC(C(=O)N3CCN(S(=O)(=O)c4ccccc4)CC3)CC2=O)cc1` (configuration not stated), the activity change is reported as -19.1% (inactive).
For `COc1ccc(CCNCc2c(-c3ccccc3)n(C)c3ccccc23)cc1`, the activity change was -97.2% (active).
For `CCC(=O)N1CCCC1(C)C(=O)Nc1ccc2c(c1)CCN2C(C)=O` (configuration not stated), the activity change was -2.74% (inactive).
For `COCCCn1cc(CN2CC(N(C)C)CS2(=O)=O)nn1` (configuration not stated), the activity change was 21.9% (inactive).
In the case of `CCN(CC)CCNC(=O)Cn1cnc2sc(C)c(S(=O)(=O)N3CCOCC3)c2c1=O`, the activity change is reported as 14.7% (inactive).
For `COc1ccc(NC(=O)C2(C)Cc3c(-c4cccc(NC(C)=O)c4)ccnc3O2)cc1` (configuration not stated), the activity change was 48.5% (inactive).
For `COc1ccc(-n2cnc3cc(NCc4ccco4)ccc32)cc1`, the activity change was -17.9% (inactive).
With `NC1=C([N+](=O)[O-])C(c2ccccc2)C2=C(CCCC2=O)O1` (configuration not stated) the activity change was 23.3% (inactive).
With `COc1ccc(OC)c(NC(=O)c2cc(-c3cc(F)ccc3OCC3CCCO3)n[nH]2)c1` (configuration not stated) the activity change was 0% (inactive).
In the case of `C[C@@H]1CN([C@@H](C)CO)C(=O)CCCn2nncc2CO[C@H]1CN(C)C(=O)Nc1ccc(C(F)(F)F)cc1`, the activity change is reported as -7.03% (inactive).
